The text below walks through data of PubChem BioAssay AID1347426 (Functional Genomics Laboratory (NCATS/FGL), 2020).

The whole screen tested about 31,000 sequences, of which about 1,400 (4.5%) were called active. The full list was thinned out, with actives kept by preference. A number with no mark means an inactive call.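 How the source made its calls: active means median seed-adjusted z-score above 1 or below -1; inactive means the rest.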

The assay can be described thus: Novel Modifiers of Survival Motor Neuron (SMN) Protein: Gene Identification via Genome-wide siRNA Screen. The note with it: HEK293T SMN2-luciferase reporter, siRNA knockdown, 72 h; actives lie on both sides. The method in brief:
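Each of three siRNAs per gene is reverse-transfected (1 pmol) into reporter HEK293T cells whose luciferase output tracks SMN protein level. After 72 h culture, ONE-Glo luminescence is control-normalized, log10-transformed and MAD-standardized; Common Seed Analysis deprioritizes seed-driven hits.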
For the sequence GCAUCAAGAUUUUCCGCUUTT against SLC26A2, the median seed-adjusted z-score is -1.25 (active).

As for CUAUGGUAGCGACACUGCATT against LILRB1, the median seed-adjusted z-score was 0.539.

For the sequence GGUAAUCUUUAUGAAGAGATT against GCM1, the median seed-adjusted z-score is 0.0197.

Turning to CAUUAUCACUGGUGCACUUTT against CHN1, the median seed-adjusted z-score was 2.1e-05.

CUCUUGUACCAGUUCCUGATT against SLC25A35: the median seed-adjusted z-score was -0.762.

GGUUAUAACGGGACGAUUUTT against KIF5C: the median seed-adjusted z-score is 0.283.

For the sequence GGACUUCAGGGUUUAACAATT against FOLR1, the median seed-adjusted z-score was -1.31 (active).

For the sequence GCCUAGAGGAUACCCAAAATT against NPVF, the median seed-adjusted z-score is 0.588.

For GUCUUCAUGUAUGUCUUUUTT against GJB1, the median seed-adjusted z-score was 0.152.

For GAAGCACAUUGUUUCCAGATT against SERGEF, the median seed-adjusted z-score was -0.308.

Turning to CAACUUGGACAAGACCUUATT against GYS1, the median seed-adjusted z-score is 0.874.

For GAGCAAGACUUCUACGUGATT against SERPINA5, the median seed-adjusted z-score was -1.01 (active).

Turning to GCUGGUUACUUAUCACCAATT against TPH1, the median seed-adjusted z-score was -0.055.

In the case of CGACACCAGGAGUACCUCUTT against IKBKE, the median seed-adjusted z-score was 0.122.

As for AAAUGCAAUUCAAGCCUUUTT against GFRA1, the median seed-adjusted z-score was 0.125.

With GGAACCUACCUGACUAAGATT against ARL9, the median seed-adjusted z-score was 0.98.

For the sequence UCUUCUCCCUGAUAAAGUATT against SLC6A13, the median seed-adjusted z-score is 0.267.

For the sequence GCAUCAGGGUCAUGGUUCATT against SCNN1D, the median seed-adjusted z-score is -1.8 (active).

Take CGAGACUACUAAAGAAACATT against DDX18: the median seed-adjusted z-score is 0.241.

In the case of GAAUAUUGCAAUAGACUUATT against ZNF678, the median seed-adjusted z-score is 0.172.

Consider ACACCUCACUCAUCCUCUUTT against GNAZ, for which the median seed-adjusted z-score is -0.604.

For the sequence GCCCAUGUCCCAAAUCACATT against PDE4A, the median seed-adjusted z-score was -0.147.

With GCGCAUCUAUGAUGACGAUTT against UBA1, the median seed-adjusted z-score was 1.34 (active).

As to GCCUUGAUCAAGUAACAGATT against PARD6B, the median seed-adjusted z-score is 0.315.

As for CCCAUAUGAUUACCCAUUUTT against MYH2, the median seed-adjusted z-score was -0.73.

With CAGACACCUUCAUACCUUATT against BHMT, the median seed-adjusted z-score is 0.

CGAAGGAUAUCUAUCAUCATT against NXF1: the median seed-adjusted z-score is -4.46 (active).

As for GUAUGUUCCACAUAAUGAATT against CYP19A1, the median seed-adjusted z-score is -0.321.

On to CCACAAGCUGCAUAAGAGATT against SPTBN4, for which the median seed-adjusted z-score was -0.0625.

With GGAGCUCAUUUGACAUGUATT against KIR2DL5B, the median seed-adjusted z-score was 1.72 (active).

As to GGAAAGUUGUGGGUCUAAUTT against SERPINA7, the median seed-adjusted z-score is 0.0925.

On to CAGUGCUACUUGGAAUGUUTT against RHOJ, for which the median seed-adjusted z-score is -0.304.

Turning to GAAGGACUCUGCAUAUGAUTT against SLC2A14, the median seed-adjusted z-score is -1.09 (active).

On to GCAAAGCUCUAAAGCCCAATT against TXNDC12, for which the median seed-adjusted z-score was -0.154.

CCAAGAAGAUCAGCACCUUTT against GPR26: the median seed-adjusted z-score is -1.33 (active).

With CCUAUGAUAUGGUUCCAGATT against COX5A, the median seed-adjusted z-score was -0.348.

In the case of CCACCAUCCUACAAGCCUUTT against CYP2S1, the median seed-adjusted z-score was -0.196.

On to CACUAUUGCAUGUAUCGAATT against ARHGAP10, for which the median seed-adjusted z-score was -0.458.

In the case of GGAACUCUUUGCUGAAUUUTT against THOC4, the median seed-adjusted z-score was -1.54 (active).

Consider CACCGUGUUUGACAACUAUTT against RAC2, for which the median seed-adjusted z-score is -0.596.

On to CGAUUAGAAAUCAACAUGATT against MLKL, for which the median seed-adjusted z-score was 0.

Take CAGUUGUACUGGACGGCUATT against PALLD: the median seed-adjusted z-score is -0.307.

For the sequence GCAUCGCUGUAGGUUUUGATT against THBS2, the median seed-adjusted z-score was -0.721.

As for ACCAUAGCCUCUCACCCUATT against RASA4, the median seed-adjusted z-score was -1.11 (active).

In the case of GGAUAUGCCUUAGAUUACATT against PRTFDC1, the median seed-adjusted z-score was 0.493.

GUAUAAUCCUCAGAGCAAATT against CXXC1: the median seed-adjusted z-score is -0.841.

Turning to GGUUCUCUUGCAUUACUUUTT against GLP2R, the median seed-adjusted z-score is 0.492.

In the case of GAUCCUAAAUCAUGACUUATT against COX6B1, the median seed-adjusted z-score was -0.706.

For GCCCAUUGGAUAUCAGUAUTT against STRADB, the median seed-adjusted z-score is 0.21.

Regarding GGACAAACACGGACAGUAUTT against EPHB4, the median seed-adjusted z-score was -0.143.

In the case of CGACAUCAUCAAUAGACGATT against AQR, the median seed-adjusted z-score is -1.56 (active).

Turning to ACUUGGAUCAUUUCCCUGATT against SLC13A5, the median seed-adjusted z-score is 0.

Turning to GCCUCAUGUAAAACCCUAUTT against MYLK, the median seed-adjusted z-score was 0.0226.

In the case of CUAACGAAGAUUCACCCAATT against ASPN, the median seed-adjusted z-score was -0.0432.

With CCCGGAUACUUCUGAAGAATT against HNRPDL, the median seed-adjusted z-score was -0.68.

GAAUUCAGCAUGACCGAUATT against GABPA: the median seed-adjusted z-score is 1.43 (active).

As to GCACCUCUCUGCUAACUGUTT against PGC, the median seed-adjusted z-score is 0.884.

In the case of UGAGCGAGUUGAUUUCACATT against ATF5, the median seed-adjusted z-score is 0.233.

On to CAAAGUGACCAAGCAGAGATT against SF3A2, for which the median seed-adjusted z-score is -1.7 (active).

Take GCUUAUGCGUAGAUCCUUUTT against SMYD4: the median seed-adjusted z-score is 0.272.

Turning to GCAAAUGAGUGUGACCUAATT against RAB38, the median seed-adjusted z-score is -0.165.

Take GGAAUGGAAUGAUCGGUGATT against GRIN2A: the median seed-adjusted z-score was 0.025.

With GGAGCAUACAGAACGGACATT against SIPA1L3, the median seed-adjusted z-score is 0.

Turning to CUCUAAUGUUAAUCCGAGATT against MED14, the median seed-adjusted z-score was -3.22 (active).

For CGAGUGAAAGAAUCAAUAUTT against OXSR1, the median seed-adjusted z-score was -0.0682.

On to CCGUGUACGUGGAUGAUGATT against LPHN1, for which the median seed-adjusted z-score was -1.03 (active).

Regarding CUUCCACCCGAGUACCUUUTT against HDAC10, the median seed-adjusted z-score is -0.165.

Turning to GGAUGACGGUGUCUACUCATT against CLCA1, the median seed-adjusted z-score was 0.015.

GAGUUAUGCAAGACAGUAUTT against MYSM1: the median seed-adjusted z-score was -0.116.

In the case of GCUUUUGAACUAUUUGAUATT against CETN3, the median seed-adjusted z-score was -0.0815.

For the sequence GGCUGACCUGUACCACUUUTT against SH3BP1, the median seed-adjusted z-score is -0.225.

Consider CUACCAUUUUCAUCGAGGATT against FREM3, for which the median seed-adjusted z-score is -0.565.

As to GACACGAUUCUUUACCAAATT against CHEK1, the median seed-adjusted z-score is -5.1 (active).

GGGUCUUACGAAUGCGGAATT against ZNF618: the median seed-adjusted z-score is 0.311.

GAGCUACAUUACUAAGUCATT against ZNF223: the median seed-adjusted z-score was 0.367.

CAAUAGCUGAAAUAAUAGATT against KPNA3: the median seed-adjusted z-score was 0.383.

With CCACAGUUCCUGUCAUGUUTT against ACMSD, the median seed-adjusted z-score was 0.

On to CAGCAGUUAUGGACCAGUUTT against AMD1, for which the median seed-adjusted z-score is -0.211.

For AGCUUAUGCAUUUGGCAAATT against APBA3, the median seed-adjusted z-score is -0.119.

On to GAUUCCGUCUAAUCCUAGATT against C5, for which the median seed-adjusted z-score is 0.153.

As to GAACCGCUACAAGAACAUUTT against PTPN6, the median seed-adjusted z-score is -0.515.

Regarding GCUAGAGAUUGACCAGAAATT against NUDC, the median seed-adjusted z-score is -0.227.

As to CAAGAAUCAUUAAUACAAATT against CCL2, the median seed-adjusted z-score was 0.651.

For CAGAAGUUGUGCAAUCCAATT against ADAM32, the median seed-adjusted z-score is 1.75 (active).

For the sequence CAUCAACUAUAUCACAGUATT against ATP13A5, the median seed-adjusted z-score was 0.241.

Regarding GAAGAAAUGUUGUUCGAAUTT against KAL1, the median seed-adjusted z-score was 0.0824.

For the sequence UAAAAUCUAGGGAUCCAAUTT against POLR2K, the median seed-adjusted z-score is -3.72 (active).

GCAAUUGAAUAUUGGAGUUTT against MED17: the median seed-adjusted z-score was -2.06 (active).

Turning to GAAUCCUCAAUGUGGAUGATT against HPCA, the median seed-adjusted z-score was 0.12.

For CAGUAGUGUUGGUAGACCATT against HADH, the median seed-adjusted z-score is 1.11 (active).

Regarding GCGUAGUUAUAGAAGUAGATT against RBMX2, the median seed-adjusted z-score is -0.585.

GCAGCGACCUUUCAGAACATT against SALL1: the median seed-adjusted z-score is -0.526.

Turning to GGAUGUCACUGUUUCUGGATT against CLIC6, the median seed-adjusted z-score was -0.00828.

With GCAAUGCCCUCUAUCAAUATT against IP6K1, the median seed-adjusted z-score is -0.317.

As to CAGCCAUGAUAAUAAAGCUTT against RARRES2, the median seed-adjusted z-score was -0.125.

For the sequence GGAUCCAGCUUUUCCUCGATT against ABCC10, the median seed-adjusted z-score is -1.56 (active).

Take GCACUGGACCAAUACAAGUTT against GPR84: the median seed-adjusted z-score is 0.285.

For GUCAGUUGUUAGAACAUAATT against TRIM24, the median seed-adjusted z-score is -0.22.

With GGAUCUGCAUAGUGACCAATT against PSMB1, the median seed-adjusted z-score is -0.35.

On to CCAAUGCUGUGACUUUCGATT against KIFC3, for which the median seed-adjusted z-score is 0.54.

As for CGUUUAACGUGGUGCUGUUTT against GPR32, the median seed-adjusted z-score is -1.2 (active).

With CAAUCGUCCAAUGAUCUUATT against PCDHB1, the median seed-adjusted z-score is 0.342.

As to GAAAGCAACUGACACUCUUTT against ATP2C2, the median seed-adjusted z-score is -0.302.

On to GCCUGUGAAUGUCCGAGAATT against AARSD1, for which the median seed-adjusted z-score is -0.156.

With CAUUCACGGAGAUAAGAAATT against ALDH1L1, the median seed-adjusted z-score was 0.0289.

On to GCAAGUUGGAGAACGAGUATT against MED8, for which the median seed-adjusted z-score is -1.61 (active).

Regarding ACUAACAUCCCAGACUUUATT against VWA1, the median seed-adjusted z-score is 0.289.

On to GGGUUAGACGGAUACAAGATT against LILRA2, for which the median seed-adjusted z-score is -0.103.

On to GGAAAAGUAUGAACUGAAATT against TREM1, for which the median seed-adjusted z-score is 0.
